From PubChem
PAD4 FP inh: human PAD4 inhibitors, primary screen, biochemical, fluorescence polarization, 1536-well format | Protein-arginine deiminase type-4 (Homo sapiens), Q9UM07 | recombinant PAD4, RCA probe fluorescence polarization | inhibition, % at 6.36 µM | 0.41% of 330,000 active;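 active = percent inhibition above a cutoff equal to the mean of all tested compounds plus 3 SD, cut at about 15% in these data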;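 note: 0% = PAD4 with RCA probe and DMSO and 100% = probe without PAD4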
PME-1 primary: PME-1 inhibitors via competitive probe labeling, primary screen, biochemical, fluorescence polarization, FP-Rh probe, HTS | Protein phosphatase methylesterase 1 (Homo sapiens), Q9Y570 | recombinant PME-1 | inhibition, % at 5.9 µM | 0.53% of 320,000 active | AID 2130, 2009;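 active = inhibition above the campaign mean of all compounds plus 3 SD, cut at about 26% in these data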;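 note: competitive labeling of PME-1 active site by serine hydrolase directed probe; 0% = PME-1 with DMSO and 100% = wells lacking PME-1 enzyme; inhibitors block probe labeling so polarization falls and inhibition rises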
Target sequence (Q9Y570 whole entry, looked up): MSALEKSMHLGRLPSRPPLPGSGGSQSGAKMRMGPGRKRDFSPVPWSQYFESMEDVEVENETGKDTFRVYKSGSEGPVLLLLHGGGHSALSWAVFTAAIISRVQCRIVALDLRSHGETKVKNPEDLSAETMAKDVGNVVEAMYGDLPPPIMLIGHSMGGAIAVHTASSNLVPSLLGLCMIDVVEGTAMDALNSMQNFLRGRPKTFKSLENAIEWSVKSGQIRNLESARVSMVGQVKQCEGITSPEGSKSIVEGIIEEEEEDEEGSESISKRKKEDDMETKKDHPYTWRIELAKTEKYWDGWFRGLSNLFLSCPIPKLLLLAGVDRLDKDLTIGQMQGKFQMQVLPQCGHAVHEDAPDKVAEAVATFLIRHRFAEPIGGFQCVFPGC
LYPLA2 counter: LYPLA2 inhibitors, primary screen, counter-screen for PME1 inhibitor project, biochemical, fluorescence polarization, FP-Rh probe ABPP | recombinant LYPLA2 | inhibition, % at 5.9 µM | 0.38% of 320,000 active;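 active = inhibition above the screen-wide mean plus 3 SD, limit set per campaign, cut at about 26% in these data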;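 note: 0% = LYPLA2 with DMSO and 100% = wells lacking LYPLA2 enzyme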
GSTO1 counter: inhibitors of recombinant GSTO1, primary screen, counter-screen for RBBP9 inhibitor project, biochemical, fluorescence polarization; Glutathione S-transferase omega-1 (Homo sapiens), P78417; activity-based probe fluorescence polarization; inhibition, % at 5.96 µM; 1.1% of 300,000 active; AID 1974, 2009;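 active = inhibition above the campaign mean inhibition plus 3 SD, cut at about 35% in these data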;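 note: 0% = GSTO1-1 with DMSO and 100% = wells lacking GSTO1-1 enzyme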
LYPLA1 inh: LYPLA1 inhibitors, primary screen, counter-screen for PME1 inhibitor project, biochemical, fluorescence polarization, FP-Rh probe ABPP; AID 2174, 2009; 0.16% of 320,000 active; recombinant LYPLA1; inhibition, % at 5.9 µM; Acyl-protein thioesterase 1 (Homo sapiens), O75608;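 active = inhibition above the mean of all tested compounds plus 3 SD, set per campaign, cut at about 14% in these data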;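 note: inhibitors block serine hydrolase probe labeling of LYPLA1 so polarization falls; 0% = enzyme with DMSO and 100% = wells lacking LYPLA1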
Fam108B counter: mouse Fam108B serine hydrolase inhibitors, primary screen, counter-screen for RBBP9 inhibitor project, biochemical, fluorescence polarization | inhibition, % at 9.51 µM | 0.33% of 300,000 active | recombinant Fam108B, FP-Rh probe fluorescence polarization | AID 1947, 2009;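 active = inhibition above the screen mean inhibition plus 3 SD, computed separately per campaign, cut at about 18% in these data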;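 note: inhibitors lower polarization as less probe binds the enzyme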
LYPLA2 conf: LYPLA2 inhibitors, retest, confirmation, counter-screen for PME1 inhibitor project, biochemical, fluorescence polarization, FP-Rh probe ABPP | shares compounds with LYPLA2 counter | AID 2232, 2010 | inhibition, % at 5.9 µM | recombinant LYPLA2 | 72% of 1,100 active;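 active = mean inhibition across replicates above the hit cutoff set in the primary screen, cut at about 26% in these data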;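 note: blocked labeling of the enzyme by serine hydrolase FP-Rh probe lowers polarization; 0% = enzyme with DMSO and 100% = wells lacking LYPLA2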
LYPLA2 ABPP: LYPLA2 inhibitors in proteome, late-stage follow-up, gel-based competitive ABPP, fluorescence, assay provider. shares compounds with LYPLA2 counter. rhLYPLA2 in mouse brain proteome, gel ABPP FP-Rh. inhibition, % at 20 µM. 30% of 150 active. AID 652029, 2013;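 active = inhibition of LYPLA2 enzyme probe labeling above about 50%, limit read from the data; inactive = inhibition below that limit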;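 note: loss of FP-Rh probe labeling of the LYPLA2 gel band measured as band density; 0% = DMSO only control band and 100% = blank gel background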
Starred values were filed as active, the others as inactive; . = not tested or not shown. Hits are enriched below; roughly 1.8% of the tested compounds scored in any of these assays.

SMILES | PAD4 FP inh | PME-1 primary | LYPLA2 counter | GSTO1 counter | LYPLA1 inh | Fam108B counter | LYPLA2 conf | others
OCC[C@H]1C[C@H](O)[C@@H](O)[C@]2(OCCc3ccccc32)O1 | -1 | -2 | 7 | 3 | 0 | -1 | .
Cc1cc(C)c(C(=O)N2CCCC(N3CCN(c4cccc(C(F)(F)F)c4)CC3)C2)o1 (stereo unspecified) | 1 | -4 | 52* | 5 | 10 | 2 | 50* | LYPLA2 ABPP=31
Cc1ccc2c(c1)c1nc3ccccc3nc1n2C | -1 | -10 | 0 | -2 | -1 | -1 | .
CCCOc1ccc(-c2c(=O)n(O)c3ccccc3[n+]2[O-])cc1 | -4 | -8 | 50* | 18 | 8 | -1 | 20
COc1ccccc1NC(=O)C(C)OC(=O)CC1CCCCC1 (stereo unspecified) | -8 | 5 | 2 | . | 0 | . | .
Cc1cccc(Nc2ccc([N+](=O)[O-])cc2C(=O)O)c1 | -5 | 12 | 36* | 4 | -2 | 3 | 43*
CC(C)(C)n1ncc2c(=O)n(CC(=O)N3CCCCCC3)cnc21 | 0 | 0 | 29* | -1 | 2 | 1 | 2
CCOC(=O)c1ccc(NC(=O)CC2S/C(=N/N=C3/NC(=O)CS3)NC2=O)cc1 (stereo unspecified) | 3 | -2 | 32* | 33 | 1 | -2 | 2
O=[N+]([O-])c1cc(S(=O)(=O)Nc2ccccc2)ccc1N1CCN(c2ccc(O)cc2)CC1 | 1 | 11 | 20 | -2 | -1 | 8 | .
CC(=O)c1ccc(OCc2cc(C(=O)NC(C)c3cnn(C)c3)no2)cc1 (stereo unspecified) | 1 | -3 | 30* | 6 | 5 | 0 | 22
COc1ccc(Oc2ccc(N/C=C3/CCCC3=O)cc2)cc1 | -3 | 4 | 41* | 2 | 3 | 4 | 36*
COCCN(CC(=O)Nc1cccc(C)c1C)C(=O)CN1C(=O)NC2(CCCCC2)C1=O | 0 | 3 | 5 | . | -2 | . | .
CCN(CC(=O)NCc1cccs1)C(=O)c1cc(S(=O)(=O)N2CCOCC2)ccc1C | 0 | 4 | 29* | -4 | -4 | 2 | -2
COCCCNC(=O)c1sc2ncn(CC(=O)Nc3ccc(C)c(Cl)c3)c(=O)c2c1C | -1 | -5 | 42* | -1 | -11 | -3 | 35*
CCN(c1ccccc1)S(=O)(=O)c1ccc(OC)c(NC(=O)CNC)c1 | -13 | -4 | -4 | -13 | 0 | -5 | .
Fc1ccc(C2=Nn3c(Cc4ccccc4F)nnc3SC2)cc1 | -1 | 6 | 28* | 1 | 3 | -3 | 15
CC(Cl)C(=O)N1c2ccccc2CCc2ccccc21 (stereo unspecified) | -7 | 0 | 3 | 3 | 2 | 1 | .
O=C(NCCC1=CCCCC1)C1CCN(S(=O)(=O)c2ccccc2)CC1 | -1 | 24 | 28* | 12 | 0 | 1 | 0
O=C(Nc1ccccc1)Nc1ccc2snnc2c1 | -1 | -22 | -9 | -32 | -19 | -2 | .
COc1ccccc1C(=O)NC(=S)Nc1ccc(N2CCN(C(=O)c3ccco3)CC2)cc1 | -1 | 5 | 27* | -22 | 2 | 1 | 26
